From PubChem BioAssay
Sampled rows, rich in hits. Any-hit rate of the full collection: about 1%.
FadD28 FP inh: blocks FadD28 binding to the bisubstrate probe; fluorescence polarization; AID 588549; hit rate 0.22% among 360,000; inhibition, % at 12.5 µM; in the data active = inhibition above about 8.5%, passing the limit was not always enough
Yp Topo-I inh: Y. pestis Topo-I inhibition via cleavage products. hit rate 0.064% among 360,000. activity, % at 10 µM. Y. pestis Topo-I cleavage product accumulation, plate reader. AID 504884; in the data active = activity above about 50%, passing the limit was not always enough
DUSP3 inh: blocks human VHR1 dual specificity phosphatase; AID 1654; recombinant VHR phosphatase, pNPP absorbance; hit rate 0.52% among 290,000; inhibition, % at 13.3 µM; in the data active = inhibition above about 50%
Target sequence (P51452 whole entry, looked up): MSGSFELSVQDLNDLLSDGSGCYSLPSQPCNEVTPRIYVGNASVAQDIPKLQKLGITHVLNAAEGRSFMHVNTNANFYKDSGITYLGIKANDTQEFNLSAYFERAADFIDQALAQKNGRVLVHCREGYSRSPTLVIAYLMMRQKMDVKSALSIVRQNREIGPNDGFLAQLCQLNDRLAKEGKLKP
MazEF act: increases E. coli MazEF RNase cleavage of RNA. hit rate 0.32% among 350,000. P0AE70. FAM/BHQ RNA-DNA oligo cleavage fluorescence, 5 h. activation, % at 20 µM; in the data active = activation above about 50%
Target sequence (P0AE70 whole entry, looked up): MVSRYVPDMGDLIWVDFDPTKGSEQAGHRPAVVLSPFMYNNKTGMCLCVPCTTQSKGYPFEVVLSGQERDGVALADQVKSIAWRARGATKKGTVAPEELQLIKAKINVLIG
TcdB inh: inhibitors of Clostridioides difficile toxin B glycohydrolase. hit rate 0.24% among 350,000. inhibition, % at 9.99 µM. AID 652162. TcdB glycohydrolase enzymatic assay, plate reader. P18177; in the data active = inhibition above about 10%
Mtb BioA inh: BioA (M. tuberculosis) enzyme inhibition. purified M. tuberculosis BioA enzyme, plate reader. inhibition, % at 9.99 µM. hit rate 0.096% among 360,000. AID 602481; in the data active = inhibition above about 40%
Active calls of the source: *; x = no result given.

SMILES	FadD28 FP inh	Yp Topo-I inh	DUSP3 inh	MazEF act	TcdB inh	Mtb BioA inh
CCOC(=O)N1CCN(S(=O)(=O)c2ccc(C(=O)NNc3nc4c(C)cccc4s3)cc2)CC1	17*	-7	-7	2	1	1
CC1(C)C(/C=C/C=C/C=C/C=C2\N(CCCCS(=O)(=O)O)c3ccc4ccccc4c3C2(C)C)=[N+](CCCCS(=O)(=O)[O-])c2ccc3ccccc3c21	12*	43	x	-2	x	0
COc1ccc(CN(C)C[C@H]2Oc3ccc(NC(=O)Cc4ccccc4)cc3C(=O)N([C@H](C)CO)C[C@H]2C)cc1	x	x	x	x	-1	1
CCc1ccccc1NC(=S)N(Cc1ccc(C(=O)O)cc1)Cc1ccc(OC)c(OC)c1	-1	7	3	7	13*	0
Cc1cc(C)nc(NS(=O)(=O)c2ccc(NC(=O)c3cccs3)cc2)n1	-3	-1	4	-10	x	1
O=c1[nH]c(=O)n(Cc2ccccc2Cl)c(O)c1C=Nc1ccc(F)cc1	-2	4	6	53*	x	-2
COc1cc(/C=C2/C(=O)c3cccc([N+](=O)[O-])c3C2=O)c(Br)cc1O	10*	-31	-11	-4	x	x
Cc1c(Cl)cccc1NC(=O)C1Cc2ccccc2CN1C(=O)c1ccccc1 (stereo not given)	-4	3	21	-1	11*	x
O=C(O)CCCN1C(=O)/C(=C\c2ccco2)SC1=S	5	-6	11	-1	-2	x
COc1ccccc1CN1[C@@H](CO)[C@@H](c2ccccc2)C12CN(C(=O)c1ccccn1)C2	x	x	x	x	-1	x
N#C/C(=C\c1ccc([N+](=O)[O-])cc1)c1nc(C2CC2)cs1	0	-3	-7	338*	x	x
CCc1cccc2c(C(=O)CN3C(=O)NC4(CCCCC4)C3=O)c[nH]c12	13*	-10	x	11	0	0
COc1ccc2c3c(n(C)c2c1)[C@H](CO)NCC31CN(C(=O)Nc2ccc3c(c2)OCO3)C1	x	x	x	x	0	x
Cc1cccc(S(=O)(=O)NC[C@@H]2CC[C@H]3NC[C@H]3O2)c1	x	x	x	x	-2	x
CCC(=O)N(C)C[C@@H]1Oc2cc(C#CC3CCCC3)ccc2S(=O)(=O)N([C@H](C)CO)C[C@@H]1C	x	x	x	x	0	-2
Cc1[nH]c2ccccc2c1/C=N/NC(=O)c1ccc(N)cc1	0	5	58*	1	1	-1
CCCn1c(C)cc(C(=O)COc2ccc(C)nc2[N+](=O)[O-])c1C	-3	1	54*	-4	1	11
Cc1ccc(S(=O)(=O)N[C@@H]2CC[C@@H](CCNC(=O)CN3CCOCC3)O[C@@H]2CO)cc1	x	x	x	x	-1	-2
O=C(NCC1CCCO1)C(c1ccco1)N(Cc1ccc(F)cc1)C(=O)CN1C(=O)c2ccccc2S1(=O)=O (stereo not given)	-6	27	58*	-15	1	-1
CCCOC(=O)CSC1=C(C#N)C(c2ccccc2Cl)CC(=O)N1 (stereo not given)	-1	11	50*	8	0	0
CC(C)CNC(=O)[C@@]1(c2ccc([N+](=O)[O-])cc2)CC(=O)N(CC23CC4CC(CC(C4)C2)C3)[C@@H]1c1ccc(CO)cc1	x	x	x	x	2	-2
COc1cccc(NC(=O)N2CC3(C2)[C@@H](c2ccccc2)[C@@H](CO)N3C(=O)C2CCC2)c1	x	x	x	x	0	x
CCC(=O)N1CC(=O)N2[C@H](CO)[C@H](c3ccc(C#Cc4cccc(F)c4)cc3)[C@@H]2C1	x	x	x	x	-1	x
Cc1ccc(N(CC(=O)N2CCCC2)S(C)(=O)=O)cc1C	-1	4	58*	2	0	1
Cc1noc(C)c1S(=O)(=O)N(C)C[C@@H]1OCCCC[C@@H](C)Oc2ccc(NC(=O)NC3CCCCC3)cc2C(=O)N([C@H](C)CO)C[C@@H]1C	x	x	x	x	-1	0
SMILES	FadD28 FP inh	Yp Topo-I inh	DUSP3 inh	MazEF act	TcdB inh	Mtb BioA inh
O=C1NC(=O)N(Cc2cccs2)C(=O)/C1=C/c1ccc(N2CCOCC2)cc1	-2	2	8	-22	1	x
CC1(C)CC(CC(=O)NC(=S)Nc2ccc([N+](=O)[O-])cc2)C(=O)O1 (stereo not given)	0	-11	9	-2	x	14
COc1ccccc1NC(=O)CCCCCN1C(=O)c2cccc([N+](=O)[O-])c2C1=O	1	12	-10	4	-1	6
O=C(C[C@@H]1CC[C@H]2[C@@H](COC[C@H](O)CN2Cc2ccccc2)O1)N[C@@H]1CCN(Cc2ccccc2)C1	x	x	x	x	-2	-2
COc1ccccc1N1CCN(C(=O)/C=C/c2ccccc2)CC1	0	15	53*	0	x	2
Cc1nc2ccccc2n1CCC(=O)O	-2	9	18	-4	x	0
